# Like-named read-outs stand apart in the source and are kept apart here.
# Biological target: Q6ZSR9 (human, UniProt Q6ZSR9)
# Settings: read-out: apparent Kd, n = 1
# Q6ZSR9, sequence (Q6ZSR9 whole entry, looked up): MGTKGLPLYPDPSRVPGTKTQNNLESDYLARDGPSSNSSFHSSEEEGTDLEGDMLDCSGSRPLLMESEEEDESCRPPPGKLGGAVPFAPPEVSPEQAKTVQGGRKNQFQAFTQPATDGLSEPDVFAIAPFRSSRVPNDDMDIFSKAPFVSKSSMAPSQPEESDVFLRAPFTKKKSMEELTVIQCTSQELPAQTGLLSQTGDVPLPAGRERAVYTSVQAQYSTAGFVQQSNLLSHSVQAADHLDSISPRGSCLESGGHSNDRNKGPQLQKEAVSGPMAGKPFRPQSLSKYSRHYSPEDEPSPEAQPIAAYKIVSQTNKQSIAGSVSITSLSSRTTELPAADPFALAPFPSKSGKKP
substance,measurement,setting,value
Lestaurtinib,potency estimated from few doses,"compound concentrations:100 nM and 1000 nM (sheet 'Lestaurtinib' of Supplementary Table 1),run:Lestaurtinib_02496_R1,Plate:MR013",65.5 nM
same,potency estimated from few doses,"compound concentrations:100 nM and 1000 nM (sheet 'Lestaurtinib' of Supplementary Table 1),run:Lestaurtinib_02496_R2,Plate:MR013",59.5 nM
same,potency estimated from few doses,"compound concentrations:100 nM and 1000 nM (sheet 'Lestaurtinib' of Supplementary Table 1),run:Lestaurtinib_02496_R3,Plate:MR013",66.8 nM
same,potency estimated from few doses,"compound concentrations:100 nM and 1000 nM (sheet 'Lestaurtinib' of Supplementary Table 1),run:Lestaurtinib_02566_R2,Plate:MR014",55.7 nM
same,potency estimated from few doses,"compound concentrations:100 nM and 1000 nM (sheet 'Lestaurtinib' of Supplementary Table 1),run:Lestaurtinib_02566_R3,Plate:MR014",80.5 nM
same,potency estimated from few doses,"compound concentrations:100 nM and 1000 nM (sheet 'Lestaurtinib' of Supplementary Table 1),run:Lestaurtinib_02572_R1,Plate:MR015",40.6 nM
same,potency estimated from few doses,"compound concentrations:100 nM and 1000 nM (sheet 'Lestaurtinib' of Supplementary Table 1),run:Lestaurtinib_02572_R2,Plate:MR015",74.4 nM
same,potency estimated from few doses,"compound concentrations:100 nM and 1000 nM (sheet 'Lestaurtinib' of Supplementary Table 1),run:Lestaurtinib_02572_R3,Plate:MR015",48.9 nM
same,potency estimated from few doses,"compound concentrations:100 nM and 1000 nM (sheet 'Lestaurtinib' of Supplementary Table 1),run:Lestaurtinib_02577_R1,Plate:MR016",63.4 nM
same,potency estimated from few doses,"compound concentrations:100 nM and 1000 nM (sheet 'Lestaurtinib' of Supplementary Table 1),run:Lestaurtinib_02577_R2,Plate:MR016",53.4 nM
same,potency estimated from few doses,"compound concentrations:100 nM and 1000 nM (sheet 'Lestaurtinib' of Supplementary Table 1),run:Lestaurtinib_02577_R3,Plate:MR016",59.4 nM
same,potency estimated from few doses,"compound concentrations:100 nM and 1000 nM (sheet 'Lestaurtinib' of Supplementary Table 1),run:Lestaurtinib_02584_R1,Plate:MR017",92.8 nM
same,potency estimated from few doses,"compound concentrations:100 nM and 1000 nM (sheet 'Lestaurtinib' of Supplementary Table 1),run:Lestaurtinib_02584_R2,Plate:MR017",64.9 nM
same,potency estimated from few doses,"compound concentrations:100 nM and 1000 nM (sheet 'Lestaurtinib' of Supplementary Table 1),run:Lestaurtinib_02584_R3,Plate:MR017",79 nM
same,potency estimated from few doses,"compound concentrations:100 nM and 1000 nM (sheet 'Lestaurtinib' of Supplementary Table 1),run:Lestaurtinib_02601_R1,Plate:MR018",49.8 nM
same,potency estimated from few doses,"compound concentrations:100 nM and 1000 nM (sheet 'Lestaurtinib' of Supplementary Table 1),run:Lestaurtinib_02601_R3,Plate:MR018",44.4 nM
same,potency estimated from few doses,"compound concentrations:100 nM and 1000 nM (sheet 'Lestaurtinib' of Supplementary Table 1),run:Lestaurtinib_02606_R2,Plate:MR019",52 nM
same,potency estimated from few doses,"compound concentrations:100 nM and 1000 nM (sheet 'Lestaurtinib' of Supplementary Table 1),run:Lestaurtinib_02606_R3,Plate:MR019",60.4 nM
same,potency estimated from few doses,"compound concentrations:100 nM and 1000 nM (sheet 'Lestaurtinib' of Supplementary Table 1),run:Lestaurtinib_02624_R2,Plate:MR020",61.1 nM
same,potency estimated from few doses,"compound concentrations:100 nM and 1000 nM (sheet 'Lestaurtinib' of Supplementary Table 1),run:Lestaurtinib_02624_R3,Plate:MR020",55.5 nM
same,potency estimated from few doses,"compound concentrations:100 nM and 1000 nM (sheet 'Lestaurtinib' of Supplementary Table 1),run:Lestaurtinib_02724_R2,Plate:MR021",51.2 nM
same,potency estimated from few doses,"compound concentrations:100 nM and 1000 nM (sheet 'Lestaurtinib' of Supplementary Table 1),run:Lestaurtinib_02724_R3,Plate:MR021",61.2 nM
same,potency estimated from few doses,"compound concentrations:100 nM and 1000 nM (sheet 'Lestaurtinib' of Supplementary Table 1),run:Lestaurtinib_02741_R1,Plate:MR023",77.1 nM
same,potency estimated from few doses,"compound concentrations:100 nM and 1000 nM (sheet 'Lestaurtinib' of Supplementary Table 1),run:Lestaurtinib_02741_R2,Plate:MR023",85.4 nM
same,potency estimated from few doses,"compound concentrations:100 nM and 1000 nM (sheet 'Lestaurtinib' of Supplementary Table 1),run:Lestaurtinib_02741_R3,Plate:MR023",77.2 nM
same,potency estimated from few doses,"compound concentrations:100 nM and 1000 nM (sheet 'Lestaurtinib' of Supplementary Table 1),run:Lestaurtinib_02748_R1,Plate:MR024",67.4 nM
same,potency estimated from few doses,"compound concentrations:100 nM and 1000 nM (sheet 'Lestaurtinib' of Supplementary Table 1),run:Lestaurtinib_02748_R2,Plate:MR024",46.2 nM
same,potency estimated from few doses,"compound concentrations:100 nM and 1000 nM (sheet 'Lestaurtinib' of Supplementary Table 1),run:Lestaurtinib_02748_R3,Plate:MR024",66.5 nM
same,potency estimated from few doses,"compound concentrations:100 nM and 1000 nM (sheet 'Lestaurtinib' of Supplementary Table 1),run:Lestaurtinib_02752_R1,Plate:MR025",48.7 nM
same,potency estimated from few doses,"compound concentrations:100 nM and 1000 nM (sheet 'Lestaurtinib' of Supplementary Table 1),run:Lestaurtinib_02765_R2,Plate:MR026",131 nM
same,potency estimated from few doses,"compound concentrations:100 nM and 1000 nM (sheet 'Lestaurtinib' of Supplementary Table 1),run:Lestaurtinib_02765_R3,Plate:MR026",71.7 nM
same,potency estimated from few doses,"compound concentrations:100 nM and 1000 nM (sheet 'Lestaurtinib' of Supplementary Table 1),run:Lestaurtinib_02766_R1,Plate:MR027",47.5 nM
same,potency estimated from few doses,"compound concentrations:100 nM and 1000 nM (sheet 'Lestaurtinib' of Supplementary Table 1),run:Lestaurtinib_02766_R2,Plate:MR027",37.3 nM
same,potency estimated from few doses,"compound concentrations:100 nM and 1000 nM (sheet 'Lestaurtinib' of Supplementary Table 1),run:Lestaurtinib_02766_R3,Plate:MR027",47 nM
same,potency estimated from few doses,"compound concentrations:100 nM and 1000 nM (sheet 'Lestaurtinib' of Supplementary Table 1),run:Lestaurtinib_02768_R1,Plate:MR028",48.3 nM
same,potency estimated from few doses,"compound concentrations:100 nM and 1000 nM (sheet 'Lestaurtinib' of Supplementary Table 1),run:Lestaurtinib_02768_R2,Plate:MR028",49.7 nM
same,potency estimated from few doses,"compound concentrations:100 nM and 1000 nM (sheet 'Lestaurtinib' of Supplementary Table 1),run:Lestaurtinib_02768_R3,Plate:MR028",57.7 nM
same,potency estimated from few doses,"compound concentrations:100 nM and 1000 nM (sheet 'Lestaurtinib' of Supplementary Table 1),run:Lestaurtinib_02795_R1,Plate:MR022",67.2 nM
same,potency estimated from few doses,"compound concentrations:100 nM and 1000 nM (sheet 'Lestaurtinib' of Supplementary Table 1),run:Lestaurtinib_02795_R2,Plate:MR022",73.9 nM
same,potency estimated from few doses,"compound concentrations:100 nM and 1000 nM (sheet 'Lestaurtinib' of Supplementary Table 1),run:Lestaurtinib_02802_R1,Plate:MR029",52.5 nM
same,potency estimated from few doses,"compound concentrations:100 nM and 1000 nM (sheet 'Lestaurtinib' of Supplementary Table 1),run:Lestaurtinib_02802_R2,Plate:MR029",43.8 nM
same,potency estimated from few doses,"compound concentrations:100 nM and 1000 nM (sheet 'Lestaurtinib' of Supplementary Table 1),run:Lestaurtinib_02896_R3,Plate:MR030",88 nM
same,potency estimated from few doses,"compound concentrations:100 nM and 1000 nM (sheet 'Lestaurtinib' of Supplementary Table 1),run:Lestaurtinib_03172_R1,Plate:MR031",51.8 nM

# — publication PMC11062922 (Nature Chemical Biology, 2023)
